According to PubChem BioAssay (EPA / NIEHS):
Where “and” joins values, the source holds several entries; their conditions need not be identical. Identical values can stand only once. Results filed as inconclusive are left out. Where a structure was tested more than once in an assay, its records may differ in their call. Calls of active or inactive are those of the source. Rule for the calls, unless noted: active = hit-call score of the fitted dose curve at least 0.9, where 1 is the maximum; inactive = score below 0.9.

Legend:
[1] = ATG_M_06_TRANS: Attagene TRANS-FACTORIAL HepG2 Assay for M06 Transcription Factor (Internal Marker) (AID 2282983; active = hit-call score of the fitted dose curve at least 0.9, where 1 is the maximum;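 for AC50: potency for rise in reporter mRNA above DMSO baseline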); settings: HepG2 Attagene TRANS M06 internal marker reporter
Method in brief: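 Internal-marker background readout from a multiplexed TRANS reporter system in HepG2; 24 h dosing; mRNA induction quantified by RT-PCR plus capillary electrophoresis fluorescence; DMSO as negative control and baseline.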

[2] = ATG_M_32_TRANS: Attagene TRANS-FACTORIAL HepG2 Assay for M32 Transcription Factor (Internal Marker) (AID 2282984; active = hit-call score of the fitted dose curve at least 0.9, where 1 is the maximum); settings: HepG2 Attagene TRANS M32 internal marker reporter
Method in brief: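 Human hepatoma HepG2, transient MRTU transfection, 24 h treatment. RNA → RT-PCR → fluorescent primer extension → HpaI digest (2 h, 37 C) → CE. Positive-direction fit vs DMSO.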

[3] = target: Nuclear receptor subfamily 4 group A member 2 (Homo sapiens) (UniProt P43354); test: ATG_NURR1_TRANS: Attagene TRANS-FACTORIAL HepG2 Assay for human Nuclear Receptor Related Protein 1 (NURR1) (AID 2282985; active = hit-call score of the fitted dose curve at least 0.9, where 1 is the maximum); settings: HepG2 Attagene TRANS reporter, mRNA readout
Method in brief: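 After 24 h chemical dosing, total RNA from transiently transfected HepG2 cells was reverse-transcribed and reporter cDNA PCR-amplified, FAM-labelled and analysed by capillary electrophoresis. Activity fitted in positive direction, DMSO as negative control.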

[4] = target: Transcriptional activator Myb (Homo sapiens) (UniProt P10242); test: ATG_Myb_CIS: Attagene CIS-FACTORIAL HepG2 Assay for human Myeloblastosis (Myb) Proto-Oncogene Transcription Factor (AID 2282986); settings: HepG2 Attagene CIS-FACTORIAL Myb reporter transcription; actives raise or lower the signal
Method in brief: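 Reporter transcript levels, quantified by fluorescent RT-PCR and capillary electrophoresis, serve as the read-out. Transfected HepG2 cells carrying cis-promoter reporter units are dosed for 24 hours, and curves are fitted bidirectionally against DMSO controls.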

[5] = target: Nuclear respiratory factor 1 (Homo sapiens) (UniProt Q16656); test: ATG_NRF1_CIS: Attagene CIS-FACTORIAL HepG2 Assay for human Nuclear Respiratory Factor 1 (NRF1) Orphan Gene (AID 2282987); settings: HepG2 NRF1 cis-element reporter, Attagene multiplex; actives raise or lower the signal
Method in brief: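 Multiplexed cis-reporter assay, HepG2 cells, 24 h treatment. Total RNA → oligo(dT) RT → PCR with reporter-specific primers → 6-FAM primer extension → HpaI cut → CE. Bidirectional fit vs DMSO.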

[6] = ATG_NFI_CIS: Attagene CIS-FACTORIAL HepG2 Assay for human Nuclear Factor I (NFI) (AID 2282989); settings: HepG2 cis-regulatory reporter, NFI response element transcription; actives raise or lower the signal
Method in brief: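 Read-out: reporter mRNA via RT-PCR plus capillary electrophoresis with fluorescence detection. Transiently transfected HepG2 (endogenous TF activity on cis promoters), 24 h compound exposure; gain or loss of signal fitted against DMSO.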

[7] = target: Myc proto-oncogene protein (Homo sapiens) (UniProt P01106); test: ATG_Myc_CIS: Attagene CIS-FACTORIAL HepG2 Assay for human Myelocytomatosis (Myc) Proto-Oncogene Transcription Factor (AID 2282990); settings: HepG2, Attagene cis-reporter transcription factor activity; actives raise or lower the signal
Method in brief: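 HepG2 cells transiently transfected with multiple cis-promoter-driven reporter transcription units, so endogenous TF activity is read. After 24 h compound exposure, reporter mRNA was quantified by RT-PCR, 6-FAM labelling, HpaI digestion and capillary electrophoresis; bidirectional fit versus DMSO.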

[8] = ATG_NF_kB_CIS: Attagene CIS-FACTORIAL HepG2 Assay for human Nuclear Factor Kappa B (NF-kB) (AID 2282991); settings: HepG2 Attagene cis-factorial NF-kB reporter mRNA; actives raise or lower the signal
Method in brief: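 Transient MRTU transfection of human HepG2 liver cells → 24 h chemical exposure → total RNA, oligo(dT) RT → PCR, 6-FAM primer extension, HpaI digest 2 h 37 C → CE fragment analysis. Bidirectional fitting, DMSO negative control.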

[9] = ATG_NRF2_ARE_CIS: Attagene CIS-FACTORIAL HepG2 Assay for human Nuclear Factor Erythroid 2 Related Factor 2 (NFR2) response to Antioxidant Response Elements (ARE) (AID 2282992); settings: HepG2 Attagene ARE/NRF2 reporter, transcription factor activity; actives raise or lower the signal;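 for AC50: reporter mRNA level measured by RT-PCR and capillary electrophoresis fluorescence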
Method in brief: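 Multiplexed reporter mRNA profiling in HepG2 after a 24 h chemical exposure. Curves fitted in both directions relative to DMSO negative control.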

Measured: AC50

Sequence of Myc proto-oncogene protein (Homo sapiens) (P01106 whole entry, looked up): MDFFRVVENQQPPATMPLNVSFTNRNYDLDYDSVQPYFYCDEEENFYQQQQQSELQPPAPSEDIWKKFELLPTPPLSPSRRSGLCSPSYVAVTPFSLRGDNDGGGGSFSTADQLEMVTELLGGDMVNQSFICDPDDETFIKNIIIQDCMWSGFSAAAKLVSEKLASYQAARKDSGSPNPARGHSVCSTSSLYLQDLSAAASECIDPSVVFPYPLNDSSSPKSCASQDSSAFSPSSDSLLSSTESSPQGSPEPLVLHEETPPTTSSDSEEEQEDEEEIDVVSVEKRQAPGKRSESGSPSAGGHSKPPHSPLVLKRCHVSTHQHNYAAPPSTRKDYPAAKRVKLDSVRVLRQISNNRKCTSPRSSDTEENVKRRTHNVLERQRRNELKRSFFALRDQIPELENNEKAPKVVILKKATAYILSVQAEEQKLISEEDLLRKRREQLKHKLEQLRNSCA
Sequence of Transcriptional activator Myb (Homo sapiens) (P10242 whole entry, looked up): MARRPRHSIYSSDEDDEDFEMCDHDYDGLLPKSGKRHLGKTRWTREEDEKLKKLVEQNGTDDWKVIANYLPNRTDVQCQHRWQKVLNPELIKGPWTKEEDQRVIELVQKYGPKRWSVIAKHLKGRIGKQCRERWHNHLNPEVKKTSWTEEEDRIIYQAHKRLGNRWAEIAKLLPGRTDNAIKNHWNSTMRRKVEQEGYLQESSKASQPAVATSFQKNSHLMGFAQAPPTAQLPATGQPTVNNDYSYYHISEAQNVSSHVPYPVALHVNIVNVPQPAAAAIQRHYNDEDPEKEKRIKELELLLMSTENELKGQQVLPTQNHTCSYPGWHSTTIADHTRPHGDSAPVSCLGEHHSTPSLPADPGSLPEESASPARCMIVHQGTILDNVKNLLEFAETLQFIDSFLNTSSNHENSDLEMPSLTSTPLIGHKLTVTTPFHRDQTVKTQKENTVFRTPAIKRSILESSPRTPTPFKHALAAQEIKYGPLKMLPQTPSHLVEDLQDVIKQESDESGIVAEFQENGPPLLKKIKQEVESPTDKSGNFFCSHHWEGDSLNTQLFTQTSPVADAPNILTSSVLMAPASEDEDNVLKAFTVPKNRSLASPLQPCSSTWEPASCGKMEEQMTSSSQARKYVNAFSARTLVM
Sequence of Nuclear respiratory factor 1 (Homo sapiens) (Q16656 whole entry, looked up): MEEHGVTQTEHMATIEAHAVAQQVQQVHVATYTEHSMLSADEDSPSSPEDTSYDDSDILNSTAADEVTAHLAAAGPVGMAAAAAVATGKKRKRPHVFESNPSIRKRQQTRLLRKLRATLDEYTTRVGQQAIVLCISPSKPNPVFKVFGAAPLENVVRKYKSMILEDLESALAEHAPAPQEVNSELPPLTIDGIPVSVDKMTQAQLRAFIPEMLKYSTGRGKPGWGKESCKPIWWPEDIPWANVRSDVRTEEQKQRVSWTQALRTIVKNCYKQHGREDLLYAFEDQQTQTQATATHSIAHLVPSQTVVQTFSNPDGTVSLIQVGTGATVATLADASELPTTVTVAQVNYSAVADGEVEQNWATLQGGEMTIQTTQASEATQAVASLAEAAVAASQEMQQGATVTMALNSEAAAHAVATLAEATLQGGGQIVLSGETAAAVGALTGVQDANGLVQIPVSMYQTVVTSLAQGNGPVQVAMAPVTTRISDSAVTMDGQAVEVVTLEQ
Sequence of Nuclear receptor subfamily 4 group A member 2 (Homo sapiens) (P43354 whole entry, looked up): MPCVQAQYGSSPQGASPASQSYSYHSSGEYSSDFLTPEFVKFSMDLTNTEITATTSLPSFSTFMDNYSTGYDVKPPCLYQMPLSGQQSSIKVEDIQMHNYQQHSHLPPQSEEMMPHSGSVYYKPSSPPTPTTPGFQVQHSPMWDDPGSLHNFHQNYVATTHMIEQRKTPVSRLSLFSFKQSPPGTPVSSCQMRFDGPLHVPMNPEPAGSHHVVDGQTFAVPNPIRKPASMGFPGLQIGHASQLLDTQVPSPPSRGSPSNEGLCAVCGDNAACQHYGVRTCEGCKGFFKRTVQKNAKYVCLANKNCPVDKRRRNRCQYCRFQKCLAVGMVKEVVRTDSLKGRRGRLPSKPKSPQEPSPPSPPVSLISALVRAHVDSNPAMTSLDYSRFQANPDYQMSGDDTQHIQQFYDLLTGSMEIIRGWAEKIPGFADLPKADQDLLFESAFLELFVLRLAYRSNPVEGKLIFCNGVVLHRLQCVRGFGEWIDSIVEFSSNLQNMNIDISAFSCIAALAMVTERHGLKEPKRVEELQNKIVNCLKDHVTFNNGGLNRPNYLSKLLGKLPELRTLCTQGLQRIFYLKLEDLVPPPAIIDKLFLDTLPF

Oc1c(I)cc(I)cc1I
active: [3] 100 µM
not listed: [8] | [9]
inactive: all other assays above

O=C1C2(Cl)C3(Cl)C4(Cl)C(Cl)(Cl)C5(Cl)C3(Cl)C1(Cl)C5(Cl)C24Cl (stereo unspecified)
active: [3] 18.9 µM | [8] 16.5 µM | [9] 6.04 µM
inactive: [1] | [2] | [3] | [5] | [7] | [8] | [9]

C=CCc1ccc(OC)cc1
not listed: [8]
inactive: all other assays above

O=Cc1cccc(Oc2ccccc2)c1
not listed: [6] | [7]
inactive: all other assays above

O=C(O)C(Cl)(Cl)Cl
not listed: [8]
inactive: all other assays above

[O-][Cl+2]([O-])O
inactive: all assays above

CCC(C)c1cccc(C(C)CC)c1O (stereo unspecified)
active: [3] 33.4 µM | [9] 18 µM
not listed: [6]
inactive: all other assays above

CCCCC(CC)CO[N+](=O)[O-] (stereo unspecified)
active: [9] 167 µM
not listed: [8]
inactive: all other assays above

ClC1=C(Cl)[C@]2(Cl)[C@H]3[C@H]([C@H]4C=C[C@H]3C4)[C@@]1(Cl)C2(Cl)Cl
not listed: [6] | [8]
inactive: all other assays above

O=C(OC1CCCCC1)c1ccccc1C(=O)OC1CCCCC1
active: [9] 18.4 µM
not listed: [7]
inactive: all other assays above

N#CN=C(N)N
inactive: all assays above

N#Cc1ccccn1
not listed: [8]
inactive: all other assays above

ClCc1cccnc1
active: [6] 60.8 µM | [9] 27.9 µM
inactive: all other assays above

CC(=O)C=C(C)C
inactive: all assays above

CC12CC1(C)C(=O)N(c1cc(Cl)cc(Cl)c1)C2=O (stereo unspecified)
not listed: [7] | [8]
inactive: all other assays above

O=C(O)C(F)(F)C(F)(F)C(F)(F)C(F)(F)C(F)(F)C(F)(F)C(F)(F)C(F)(F)C(F)(F)C(F)(F)F
active: [1] 129 µM | [5] 162 µM and 31.1 µM
inactive: [2] | [3]

COP(=S)(OC)Oc1ccc(Sc2ccc(OP(=S)(OC)OC)cc2)cc1
active: [9] 3.58 µM
not listed: [7] | [8]
inactive: all other assays above

ClCCBr
not listed: [6] | [9]
inactive: all other assays above

CC(=O)C(Cl)C(=O)N(C)C (stereo unspecified)
active: [9] 25.9 µM
not listed: [8]
inactive: all other assays above

CC(C)c1cccc(C(C)C)c1O
not listed: [6] | [8]
inactive: all other assays above

Clc1nc(Cl)nc(Cl)n1
not listed: [4] | [8] | [9]
inactive: all other assays above

COC[C@H](C)N(C(=O)CCl)c1c(C)csc1C
inactive: all assays above

Clc1ccc(COC(Cn2ccnc2)c2ccc(Cl)cc2Cl)cc1 (stereo unspecified)
active: [9] 6.8 µM
not listed: [6]
inactive: all other assays above

O=C(O)C(F)(F)C(F)(F)C(F)(F)C(F)(F)C(F)(F)C(F)(F)F
not listed: [9]
inactive: all other assays above

CC(C)(C)CC(C)(C)c1ccc(O)cc1
active: [9] 11 µM [middle of 4 runs]
inactive: all other assays above

c1cc[c]([Hg][c]2ccccc2)cc1
not listed: [6] | [8] | [9]
inactive: all other assays above

Nc1ccc(-c2ccc(N)c(Cl)c2)cc1Cl
inactive: [1] | [2] | [3] | [5] | [6]
